Assay results: PubChem BioAssay

System: Plasmodium falciparum Sir2 (PF13_0152, Sir2A)
Assay: Plasmodium falciparum Sir2A binding compounds – biochemical, small-molecule microarray, 635 nm fluorescence, primary screen (AID 1098);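 note: score merges spot fluorescence intensity with its signal-to-noise ratio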
Conditions: fluorescence 635 nm, higher = more signal

SMILES	composite z-score
C=CCOC(=O)[C@@H]1[C@H]2C(=O)O[C@H](c3ccccc3)[C@H](c3ccccc3)N2[C@H](c2ccc(OCCOC(=O)[C@H]3C[C@H]4C(=O)N[C@@H](CCCCN(C)C)C(=O)N4[C@H]3c3ccc(O)cc3)cc2)[C@@]12C(=O)Nc1ccc(I)cc12	1.52
CCCC=C(CCC)[C@@H](NC(=O)c1ccc(C(F)(F)F)cc1)c1ccc(C(F)(F)F)cc1	0.654
COc1cc(C(O)C2C=CC3C(=O)N(c4ccccc4)C(=O)C3N2Nc2ccccc2)cc(OC)c1OC (stereo not drawn)	1.27
CC(=O)OCC1C2CC[C@H]3C(OCc4ccc(F)cc4C(F)(F)F)OC[C@]4(C)[C@H]3C2=C(CN4C(=O)OC(C)(C)C)[C@H](C)C1COC(C)=O (stereo partly drawn)	0.547
COC(=O)[C@@]1(Cc2ccc(F)cc2)[C@H]2c3cc(C(=O)N4CCCC4)n(Cc4cc(F)cc5c4OCOC5)c3C[C@H]2CN1C(=O)c1ccccc1	0.672
C[C@@H]1ON(c2ccccc2)[C@H](c2ccccc2)[C@H]1C(=O)O	-0.344
C=CCC(OC(C)=O)[C@@H]1[C@@H](N(Cc2cc3ccccc3o2)C(=O)Cc2ccc(OC)cc2)c2cc(OCCCO)ccc2N1C(=O)c1ccc2ccccc2n1 (stereo partly drawn)	0.0682
COC(=O)[C@@]1(Cc2ccc(OC)cc2)[C@H]2c3cc(C(=O)N4CCCC4)n(Cc4c(CO)[nH]cc(C)c4=O)c3C[C@H]2CN1C(=O)c1ccccc1	0.488
COc1ccc(NN2C(C(O)c3ccc(I)cc3)C=CC3C(=O)N(C4CCCCC4)C(=O)C32)cc1 (stereo not drawn)	0.404
O=C1O[C@H](c2ccccc2)[C@H](c2ccccc2)N2[C@H]1[C@@H](C(=O)N1CCN(c3ncccn3)CC1)[C@]1(C(=O)Nc3ccc(C#CCCO)cc31)[C@H]2c1ccc(O)cc1	0.772
CC1CC/C=C\[C@H]2OC34C=CCN(c5ccc(Cl)cc5)C(=O)[C@H]3N(CCCCCCO)C(=O)[C@]4(C)C2C(=O)O1 (stereo partly drawn)	0.597
O=C(NC1CC1)[C@@H]1c2ccccc2C(=O)N(Cc2cc(C(F)(F)F)cc(C(F)(F)F)c2)[C@H]1c1ccc(CO)cc1	0.965
COc1ccc([Si](C)(C)[C@@H]2[C@@H](CC(=O)N3Cc4ccccc4C[C@H]3CO)O[C@]3(C(=O)N(Cc4ccc(N5CCOC5=O)cc4)c4ccccc43)[C@H]2C)cc1	1.09
CN1C(=O)C2C(C1=O)C1C=C(CCCO)C2C(C2CC2)N1Cc1cccc(OC(F)(F)F)c1 (stereo not drawn)	1.79
[N-]=[N+]=Nc1ccccc1[C@@H]1OC(c2ccc(OCCCO)cc2)=N[C@]1(Cc1ccccc1)C(=O)NCCN1CCOCC1	0.669
COC(=O)[C@@]1(Cc2ccccc2)N=C(c2ccc(OCCCO)cc2)O[C@H]1c1ccccc1CN=[N+]=[N-]	1.61
Cc1ccc(N2C(=O)c3ccccc3[C@](C)(C(=O)NCCCN(C)C)[C@@H]2c2ccc(CO)cc2)nc1	0.485
CC(C)N1C(=O)C[C@@](C(=O)NCCN2CCOCC2)(c2ccc([N+](=O)[O-])cc2)[C@H]1c1ccc(CO)cc1	1.88
CN(C)CCCNC(=O)[C@@]1(Cc2ccccc2I)c2ccccc2C(=O)N(C2CCCCC2)[C@H]1c1ccc(CO)cc1	0.856
CC(C)N1C(=O)c2ccccc2[C@@H](C(=O)NCC(F)(F)F)[C@@H]1c1ccc(CO)cc1	0.861
CC(C)=C1C(=O)C(c2ccccc2)=C2CN3C(=O)N(CCc4ccccc4)C(=O)[C@]3(C)[C@H]21	1.27
COCCCNC(=O)[C@@]1(CCS(=O)(=O)c2ccccc2)COC(c2ccc(OCCCO)cc2)=N1	1.37
O=C1C2C=CC(C(O)C3CCCCC3)N(n3cnnc3)C2C(=O)N1Cc1ccccc1 (stereo not drawn)	0.815
